# Experimental data as given in PubChem BioAssay.
# Calls of active or inactive are those of the source.
# What was measured:
# [1] = test system: PRMT1 (protein arginine N-methyltransferase 1); assay: PRMT1 binders on small-molecule microarrays, primary screen, biochemical, small-molecule microarray, 635 nm fluorescence (AID 1088); settings: small-molecule microarray binding, higher = more signal;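 further: binding of Prmt1 protein to compounds spotted on small-molecule microarray slides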
# [2] = yeast growth modulation, basal conditions, primary screen, YJM789 clinical isolate, OD600, 24 h (AID 1089);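 further: growth of clinical yeast isolate S. cerevisiae YJM 789 seeded 1000 cells per well; test concentration not given here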; settings: S. cerevisiae YJM789 growth, higher = more signal, called active from +8 up or from −8 down
# [3] = fission yeast growth modulation, primary screen, strain 972, OD600, 24 h, no modulator (AID 1090);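 further: basal condition with compound alone and no growth modifier present; test concentration not given here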; settings: S. pombe 972 growth, higher = more signal, called active from +8 up or from −8 down
# [4] = S. cerevisiae growth modulation with rapamycin, primary screen, strain BY4716, OD600, 96 h (AID 1091); settings: higher = more signal, called active from +8 up or from −8 down; further: test concentration not given here
# [5] = target: Torsin-1A-interacting protein 2 (Homo sapiens) (UniProt Q8NFQ8); assay: LULL1 binders on small-molecule microarray, primary screen, cell lysate, human LULL1 lysate, 635/667 nm fluorescence (AID 1092); settings: hLULL1 lysate binding, 635 nm fluorescence, higher = more signal;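 further: probe is lysate of COS7 cells overexpressing human LULL1; score merges per-feature 667 nm fluorescence with signal-to-noise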
# [6] = E. coli growth modulation, two-sided OD650, primary screen, E. coli filamentation project, strain DRC41, 24 h (AID 1093); settings: OD650, 24 h, higher = more signal, called active from +8 up or from −8 down;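 further: MC1000 strain lacking acrAB efflux and sulA so SOS filamentation is blocked; test concentration not given here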
# [7] = small-molecule microarray binders of probe aLefty2, primary screen, biochemical, biotinylated probe, 635/667 nm fluorescence (AID 1094); settings: higher = more signal;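 further: score merges spot fluorescence near 667 nm with spot signal-to-noise ratio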
# [8] = test system: Noggin (protein binding on small-molecule microarray); assay: Noggin binders on small-molecule microarray, primary screen, biochemical, 635/667 nm fluorescence (AID 1095); settings: 635 nm fluorescence, higher = more signal;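 further: score merges 667 nm feature fluorescence with signal to noise over triplicate slides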
# [9] = target: Neurogenic locus notch homolog protein 3 (Homo sapiens) (UniProt Q9UM47); assay: NOTCH3 binders on small-molecule microarray, primary screen, biochemical, 635/667 nm fluorescence (AID 1096); settings: NOTCH3 binding, 635 nm fluorescence, higher = more signal
# [10] = small-molecule microarray binders of probe aEGFR, primary screen, biochemical, biotinylated probe, 635/667 nm fluorescence (AID 1097); settings: higher = more signal;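 further: probe is a biotinylated anti-EGFR antibody binding compounds printed on slides; score combines fluorescence near 667 nm and signal to noise of each spot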
# Chain of Neurogenic locus notch homolog protein 3 (Homo sapiens) (Q9UM47 whole entry, looked up): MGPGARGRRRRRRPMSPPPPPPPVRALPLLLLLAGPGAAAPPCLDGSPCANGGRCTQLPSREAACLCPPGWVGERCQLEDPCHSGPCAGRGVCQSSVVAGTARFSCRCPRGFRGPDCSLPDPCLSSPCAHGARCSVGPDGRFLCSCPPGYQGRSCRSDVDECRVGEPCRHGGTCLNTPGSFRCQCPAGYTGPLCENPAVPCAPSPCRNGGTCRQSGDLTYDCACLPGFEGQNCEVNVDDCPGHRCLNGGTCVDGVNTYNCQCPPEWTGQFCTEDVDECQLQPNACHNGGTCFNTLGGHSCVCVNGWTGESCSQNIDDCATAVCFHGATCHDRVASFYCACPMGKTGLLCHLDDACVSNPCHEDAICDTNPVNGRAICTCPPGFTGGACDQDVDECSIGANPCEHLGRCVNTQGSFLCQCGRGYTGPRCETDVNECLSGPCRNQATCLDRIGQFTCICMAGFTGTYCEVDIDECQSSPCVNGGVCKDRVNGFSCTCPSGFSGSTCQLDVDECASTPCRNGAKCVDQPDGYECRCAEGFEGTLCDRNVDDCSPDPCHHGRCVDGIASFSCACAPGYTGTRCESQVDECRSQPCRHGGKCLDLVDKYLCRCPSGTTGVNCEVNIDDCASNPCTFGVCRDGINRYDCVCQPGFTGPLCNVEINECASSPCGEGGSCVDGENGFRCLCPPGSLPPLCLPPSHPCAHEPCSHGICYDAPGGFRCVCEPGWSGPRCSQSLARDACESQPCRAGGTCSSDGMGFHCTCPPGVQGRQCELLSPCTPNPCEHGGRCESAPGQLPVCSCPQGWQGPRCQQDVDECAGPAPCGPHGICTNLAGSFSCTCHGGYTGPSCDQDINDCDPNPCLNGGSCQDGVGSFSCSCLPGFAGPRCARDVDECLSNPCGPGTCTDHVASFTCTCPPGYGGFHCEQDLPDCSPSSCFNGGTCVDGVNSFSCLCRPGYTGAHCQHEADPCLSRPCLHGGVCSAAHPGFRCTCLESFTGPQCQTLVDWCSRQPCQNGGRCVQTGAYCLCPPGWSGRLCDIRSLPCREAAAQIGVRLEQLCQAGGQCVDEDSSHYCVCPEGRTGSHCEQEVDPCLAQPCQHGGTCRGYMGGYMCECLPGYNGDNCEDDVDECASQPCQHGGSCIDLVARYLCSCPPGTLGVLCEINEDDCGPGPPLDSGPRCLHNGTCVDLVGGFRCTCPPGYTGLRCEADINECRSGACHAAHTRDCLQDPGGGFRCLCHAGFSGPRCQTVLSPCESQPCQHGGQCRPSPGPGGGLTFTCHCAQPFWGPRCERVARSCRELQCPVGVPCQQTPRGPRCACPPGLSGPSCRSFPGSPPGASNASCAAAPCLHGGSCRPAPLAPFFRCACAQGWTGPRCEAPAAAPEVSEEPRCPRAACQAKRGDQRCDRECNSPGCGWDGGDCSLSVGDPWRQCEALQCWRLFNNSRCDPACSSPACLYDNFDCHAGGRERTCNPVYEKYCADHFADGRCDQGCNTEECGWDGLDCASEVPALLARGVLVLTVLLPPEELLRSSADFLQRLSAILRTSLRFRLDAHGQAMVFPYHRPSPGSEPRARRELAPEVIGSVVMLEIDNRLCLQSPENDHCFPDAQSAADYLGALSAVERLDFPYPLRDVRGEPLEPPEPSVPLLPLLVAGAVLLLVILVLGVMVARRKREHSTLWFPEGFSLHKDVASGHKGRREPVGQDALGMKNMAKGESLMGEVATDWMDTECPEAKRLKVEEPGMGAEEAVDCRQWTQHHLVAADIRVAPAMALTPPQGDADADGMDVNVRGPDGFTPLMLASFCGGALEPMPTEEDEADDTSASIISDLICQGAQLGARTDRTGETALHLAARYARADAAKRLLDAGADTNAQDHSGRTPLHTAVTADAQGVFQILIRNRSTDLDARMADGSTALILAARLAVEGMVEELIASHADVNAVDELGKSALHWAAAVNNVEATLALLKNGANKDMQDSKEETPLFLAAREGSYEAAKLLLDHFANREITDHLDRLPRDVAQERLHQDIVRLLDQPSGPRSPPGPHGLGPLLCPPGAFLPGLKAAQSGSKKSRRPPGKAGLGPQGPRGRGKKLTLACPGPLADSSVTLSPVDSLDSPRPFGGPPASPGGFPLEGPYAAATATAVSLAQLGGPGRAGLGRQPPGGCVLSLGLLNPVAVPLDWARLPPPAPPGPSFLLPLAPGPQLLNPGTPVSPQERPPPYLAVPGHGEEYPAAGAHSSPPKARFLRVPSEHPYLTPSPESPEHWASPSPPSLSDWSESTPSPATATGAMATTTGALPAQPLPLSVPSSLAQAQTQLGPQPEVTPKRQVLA
# Chain of Torsin-1A-interacting protein 2 (Homo sapiens) (Q8NFQ8 whole entry, looked up): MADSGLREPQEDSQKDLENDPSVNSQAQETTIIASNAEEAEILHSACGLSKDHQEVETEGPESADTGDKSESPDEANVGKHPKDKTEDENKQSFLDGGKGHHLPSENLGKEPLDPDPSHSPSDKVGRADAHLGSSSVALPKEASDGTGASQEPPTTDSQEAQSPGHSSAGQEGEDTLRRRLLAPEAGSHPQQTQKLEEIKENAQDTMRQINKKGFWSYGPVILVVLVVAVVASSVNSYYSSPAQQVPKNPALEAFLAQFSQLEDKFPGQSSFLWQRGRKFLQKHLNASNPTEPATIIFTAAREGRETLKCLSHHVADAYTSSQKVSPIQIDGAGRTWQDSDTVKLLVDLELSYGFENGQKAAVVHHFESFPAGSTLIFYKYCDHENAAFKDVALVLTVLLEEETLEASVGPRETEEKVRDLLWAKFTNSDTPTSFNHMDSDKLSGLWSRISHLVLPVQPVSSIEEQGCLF
Compound,composite z-score [1],z-score [2],z-score [3],z-score [4],composite z-score [5],z-score [6],composite z-score [7],composite z-score [8],composite z-score [9],composite z-score [10]
O=C1O[C@H](c2ccccc2)[C@H](c2ccccc2)N2[C@H]1[C@@H](C(=O)Nc1nc3ccccc3s1)[C@]1(C(=O)Nc3ccccc31)[C@H]2c1ccccc1OCCO,1.5,1.91 (inactive),2.2 (inactive),3.94 (inactive),3.09,0.732 (inactive),0.229,0.712,0.595,-0.0828
C=C(C)C1CN([C@H](CO)c2ccccc2)C(=O)/C1=C\c1ccccc1 (stereo not given in full),0.464,-0.334 (inactive),-3.2 (inactive),-0.481 (inactive),-0.302,1.82 (inactive),-0.0931,0.467,0.0584,-0.167
COCCOC(=O)N1C(=O)[C@@]2(c3cc(C#CCC(C(=O)OC)C(=O)OC)ccc31)[C@H](C(=O)N1CCc3cc(OC)c(OC)cc3C1)[C@H]1C(=O)O[C@H](c3ccccc3)[C@H](c3ccccc3)N1[C@@H]2c1ccccc1OCCO,1.53,1.32 (inactive),1.02 (inactive),4.36 (inactive),2.34,1.09 (inactive),-0.0754,1.76,1.01,0.0209
C=CC[C@H](O)c1ccc(O)c2ccccc12,1.56,-7.13 (inactive),-17.9 (active),8.59 (active),1.71,1.49 (inactive),0.0277,1.07,1.07,-0.0151
COC(=O)C1=CC(CCCO)=CC(c2ccc(CN3CCCC3)cc2)N(C)C=C1C(=O)OC (stereo not given),0.853,-0.512 (inactive),0.0939 (inactive),-0.19 (inactive),3.4,0.0791 (inactive),0.0723,-0.2,0.276,0.0816
C=CCNC(=O)[C@@H]1[C@H]2C(=O)O[C@H](c3ccccc3)[C@H](c3ccccc3)N2[C@H](c2ccc(OCCO)cc2)[C@@]12C(=O)Nc1ccc(C#CC3=CCCCC3)cc12,1.54,1.78 (inactive),1.18 (inactive),3.36 (inactive),2.94,-0.639 (inactive),-0.168,0.918,1.14,0.0526
CC(C)[Si](C#Cc1ccccc1)(O[C@H](c1ccccc1)c1cn(Cc2ccccc2)nn1)C(C)C,1.02,-1.94 (inactive),-19.9 (active),-2.28 (inactive),2.04,2.14 (inactive),-0.195,1.08,1.01,-0.133
CC(C)(C)OC(=O)CC[C@@]1(C(N)=O)N=C(c2ccc(OCCCO)cc2)O[C@@H]1c1ccccc1CN=[N+]=[N-],-0.319,0.689 (inactive),-0.477 (inactive),-0.132 (inactive),2.86,0.035 (inactive),0.669,0.324,0.851,0.756
COc1ccc([Si](C)(C)[C@H]2[C@H](CC(=O)N3CCC[C@H]3CO)O[C@@]3(C(=O)N(C)c4c(Br)cc(C)cc43)[C@@H]2C)cc1,1.54,-0.749 (inactive),-0.108 (inactive),-0.385 (inactive),3.42,-0.2 (inactive),0.412,2.05,0.498,0.459
COCCCNC(=O)[C@@]1(CCC(=O)OC(C)(C)C)N=C(c2ccc(OCCCO)cc2)O[C@H]1c1ccccc1,1.53,0.241 (inactive),-0.629 (inactive),0.0716 (inactive),3.51,1.25 (inactive),0.0296,1.56,0.275,0.0682
C=CCC(OC(C)=O)[C@@H]1[C@@H](N(Cc2cccc3ccccc23)C(=O)c2ccc(C)cc2)c2cc(OCCCO)ccc2N1C(=O)Cc1ccc2ccccc2c1 (stereo not given in full),-0.52,-1.8 (inactive),-0.825 (inactive),-0.614 (inactive),0.318,1.17 (inactive),-0.113,-0.206,0.141,-0.184
CCN1C(=O)C2CC(=O)C3C(CN(S(=O)(=O)c4ccc(C)cc4)C3c3ccc(C)cc3)C2C1=O (stereo not given),0.751,-0.01 (inactive),0.616 (inactive),0.627 (inactive),2.75,0.398 (inactive),-0.0176,-0.841,0.627,-0.0089
Cc1c(NC(=O)/C(C#N)=C/C=C/c2ccc([N+](=O)[O-])cc2)c(=O)n(-c2ccccc2)n1C,1.49,0.437 (inactive),-0.914 (inactive),0.0795 (inactive),3.17,-1.46 (inactive),-0.022,0.305,1.04,0.0506
CC(C)N1C(=O)[C@@]2(Cc3ccccc31)c1ccccc1C(=O)N(Cc1ccccc1)[C@H]2c1ccc(CO)cc1,-0.0364,1.43 (inactive),0.555 (inactive),-0.204 (inactive),0.0342,0.365 (inactive),-0.578,0.209,-0.508,-0.424
C=CCOC(=O)[C@H]1[C@@H]2C(=O)O[C@@H](c3ccccc3)[C@@H](c3ccccc3)N2[C@@H](c2ccc(OCCOC(=O)[C@@H]3C[C@@H]4C(=O)N[C@@H](Cc5ccccc5)C(=O)N4[C@@H]3c3ccc(O)cc3)cc2)[C@]12C(=O)Nc1ccc(I)cc12,1.34,1.77 (inactive),2.14 (inactive),5.89 (inactive),1.93,0.114 (inactive),-0.0666,1.49,0.918,-0.0119
COc1c(C)cc(-c2cc3c(c(CCc4ccccc4)n2)[Si](C(C)C)(C(C)C)O[C@H]3c2ccccc2)cc1C,-0.848,0.864 (inactive),0.307 (inactive),33.1 (active),0.0198,-0.899 (inactive),-0.0519,0.108,0.24,-0.162
COc1ccc(CCNC(=O)[C@@]2(c3ccc([N+](=O)[O-])cc3)CC(=O)N(C3CCCCC3)[C@@H]2c2ccc(CO)cc2I)cc1,1.39,0.717 (inactive),0.0908 (inactive),5.88 (inactive),2.34,0.793 (inactive),-0.0544,0.153,0.594,0.227
CCc1cccc(NC(=O)O[C@H]2[C@H](OC(=O)Nc3ccccc3-c3ccccc3)[C@H](OC(=O)Nc3ccccc3-c3ccccc3)[C@@H](OC)O[C@@H]2CO)c1,1.55,1.95 (inactive),1.31 (inactive),0.423 (inactive),2.91,-1.08 (inactive),0.229,1.48,1.05,-0.0232
COCCOC(=O)N1C(=O)[C@@]2(c3cc(C#CCCO)ccc31)[C@H](c1ccc(O)cc1)N1[C@H](c3ccccc3)[C@H](c3ccccc3)OC(=O)[C@H]1[C@@H]2C(=O)NC[C@H](O)c1ccccc1,1.53,1.08 (inactive),0.933 (inactive),3.26 (inactive),2.15,1.76 (inactive),-0.195,0.697,1.03,-0.103
O=C1N(Cc2ccccc2)Cc2ccccc2C[C@@]12COC(c1ccc(OCCCO)cc1)=N2,1.38,1.92 (inactive),-1.05 (inactive),6.73 (inactive),1.79,0.615 (inactive),0.363,0.0489,0.117,-0.0315
CCCCCN1CC=CC23O[C@@H]4/C=C\CCCOC(=O)C4[C@H]2C(=O)N(CCO)[C@@H]3C1=O (stereo not given in full),-0.0525,-0.402 (inactive),-1.15 (inactive),-1.46 (inactive),3.42,3.22 (inactive),-0.134,0.486,-0.285,-0.0987
COCCOC(=O)N1C(=O)[C@@]2(c3cc(C#CCNC(N)=O)ccc31)[C@H](C(=O)N1CCN(c3ncccn3)CC1)[C@H]1C(=O)O[C@H](c3ccccc3)[C@H](c3ccccc3)N1[C@@H]2c1ccc(O)cc1,-0.479,-0.357 (inactive),-0.562 (inactive),0.0816 (inactive),1.37,-0.324 (inactive),-0.547,-1.27,-0.637,-0.384
CC(C)c1ccc(NN2C(C(O)C(C)c3ccccc3)C=CC3C(=O)N(c4ccccc4)C(=O)C32)cc1 (stereo not given),1.57,-0.202 (inactive),0.0423 (inactive),1.21 (inactive),3.18,-1.28 (inactive),0.57,0.272,1.07,0.298
C=CCNC(=O)[C@@H]1[C@H]2C(=O)O[C@H](c3ccccc3)[C@H](c3ccccc3)N2[C@H](c2ccc(O)cc2)[C@@]12C(=O)Nc1ccc(C#CC3=CCCCC3)cc12,1.55,1.03 (inactive),0.185 (inactive),1.74 (inactive),2.93,-0.43 (inactive),-0.162,1.03,1.05,0.392
COCCOC(=O)N1C(=O)[C@@]2(c3ccccc31)[C@H](C(=O)Nc1nc3ccccc3s1)[C@H]1C(=O)O[C@H](c3ccccc3)[C@H](c3ccccc3)N1[C@@H]2c1ccccc1OCCO,1.56,2.4 (inactive),2.78 (inactive),5.08 (inactive),2.73,0.694 (inactive),0.248,0.579,1.1,-0.0035
CC(C)(C)OC(=O)N1[C@@H](C=C(Br)Br)COC1(C)C,0.656,-2.93 (inactive),-6.61 (inactive),-1.27 (inactive),0.546,1.74 (inactive),-0.0815,0.462,0.668,-0.0954
O=C1C2C=CC(C(O)c3ccccn3)N(Nc3ccc([N+](=O)[O-])cc3)C2C(=O)N1c1ccccc1 (stereo not given),0.379,-0.931 (inactive),0.587 (inactive),-0.622 (inactive),1.12,-1.36 (inactive),-0.248,-0.493,0.772,-0.047
O=C/C=C/c1ccc(-c2ccccc2)cc1,-0.645,-25.4 (active),-19.9 (active),-5.08 (inactive),-0.7,-0.168 (inactive),-0.103,-0.339,-0.586,-0.15
COCCOC(=O)N1C(=O)[C@@]2(c3cc(C#CCC(C(=O)OC)C(=O)OC)ccc31)[C@H](C(N)=O)[C@H]1C(=O)O[C@H](c3ccccc3)[C@H](c3ccccc3)N1[C@@H]2c1ccccc1OCCO,1.55,-2.36 (inactive),-1.12 (inactive),2.65 (inactive),1.89,0.533 (inactive),-0.204,1.56,1.06,-0.0661
